Molecules are shown by their SMILES. Calls of active or inactive are those of the source.

Results on 16 compounds are retold here after PubChem BioAssay.

Assay [1] in a line: compound effects on lung adenocarcinoma cell viability – A549, calcein-AM fluorescence, 48 h, basal, profiling panel (AID 1162). Conditions: higher = more signal.
Assay [2] is described as follows: compound effects on differentiated 3T3-L1 adipocyte viability – cell-based, 3T3-L1 adipocytes, calcein-AM fluorescence, 48 h, basal, profiling panel (AID 1163). The note with it: 3T3-L1 adipocytes viability, higher = more signal.
Assay [3] can be described thus: compound effects on hepatocellular carcinoma cell viability – HepG2, calcein-AM fluorescence, 48 h, basal, profiling panel (AID 1164). Conditions: higher = more signal.
A short description of assay [4]: compound effects on multiple myeloma cell viability – MM1S, calcein-AM fluorescence, 48 h, basal, profiling panel (AID 1165). Conditions: higher = more signal.
Assay [5] is described as follows: calcein-AM signal in unstimulated myeloma cells – cell-based, calcein-AM fluorescence, 48 h, PK04 Diversity Set, profiling panel (AID 1166).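 Further: cells grown under basal conditions without added stimulus.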 The note with it: RPMI8226 myeloma viability, higher = more signal.
The nature of assay [6]: JC-1 mitochondrial signal, unstimulated HepG2 cells – cell-based, JC-1 fluorescence, 24 h, 100 nL compound, profiling panel (AID 1167). The note with it: HepG2 mitochondrial potential, higher = more signal.
The nature of assay [7]: JC-1 mitochondrial signal, unstimulated adipocytes – cell-based, JC-1 fluorescence, 3T3-L1 adipocytes, 24 h, 100 nL compound, profiling panel (AID 1168). Conditions: JC-1 mitochondrial fluorescence, higher = more signal, called active from +8 up or from −8 down.
A short description of assay [8]: JC-1 mitochondrial signal, unstimulated myeloma cells – cell-based, JC-1 fluorescence, RPMI8226, 24 h, 100 nL compound, profiling panel (AID 1169). The note with it: JC-1 mitochondrial potential fluorescence, higher = more signal.
Assay [9] is described as follows: JC-1 mitochondrial signal, unstimulated MM1S myeloma – cell-based, JC-1 fluorescence, 24 h, 100 nL compound, profiling panel (AID 1170). Conditions: MM1S mitochondrial potential, higher = more signal.
Assay [10] is described as follows: resazurin metabolic signal in A549 cells – cell-based, resazurin fluorescence, 24 h, PK04 Diversity Set, profiling panel (AID 1171). Conditions: A549 viability, higher = more signal, called active from +8 up or from −8 down.
Further: test concentration not given here.

`COc1ccc(C(=O)Nc2ccc(CN3C(=O)[C@@]4(O[C@@H](CC(=O)N5CCC[C@H]5CO)[C@H]([Si](C)(C)c5ccc(OC)cc5)[C@H]4C)c4ccccc43)cc2)cc1`: the z-score in [1] was 0.571; in [2] it was 0.0638; in assay [3] it was 0.269; in [4], -2.5; in assay [5], -3.93; in [6], 3.78. Besides, the z-score in assay [7] was 0.926 (inactive); in assay [8] it was -1.09; in assay [9], -0.447; in [10], 0.336 (inactive).

In the case of `O=C1NC(=O)C2C1C=CC(C(O)c1cccc3ccccc13)N2Nc1ccccn1` (stereo not given), the z-score in [1] was 0.428; in assay [2], -0.608; in assay [3], -0.32; in assay [4], 0.002; in [5], -0.0565; in [6] it was 0.15. Moreover, the z-score is -0.0987 (inactive) in [7], -0.216 in [8], -0.184 in assay [9] and -0.721 (inactive) in assay [10].

As for `O=C(NCc1ccc(F)cc1)[C@H]1C[C@H]2C(=O)N[C@@H](Cc3ccccc3)C(=O)N2[C@H]1c1ccc(O)cc1`, the z-score in assay [1] is 0.0416; in assay [2], 0.17; in [3], 0.0329; in assay [4], -0.973; in assay [5] it was -0.27; in assay [6], 1.11. Moreover, the z-score is 0.672 (inactive) in assay [7], 0.736 in assay [8], 0.453 in [9] and 0.278 (inactive) in assay [10].

On to `CCOc1cc(C(O)C2C=CC3C(=O)N(c4ccccc4)C(=O)C3N2Nc2ccccc2)ccc1O` (stereo not given), for which the z-score in assay [1] is -0.0398; in assay [2] it was -1.24; in [3] it was 0.992; in [4], -3.04; in assay [5] it was 0.461; in assay [6] it was -1.32. The z-score is -2.33 (inactive) in assay [7], 0.279 in [8], -0.817 in assay [9] and 0.314 (inactive) in [10].

With `COc1cc(OC)c(C(O)C2C=CC3C(=O)NC(=O)C3N2Nc2ccc(Cl)cc2Cl)cc1Br` (stereo not given), the z-score in [1] is -1.52; in assay [2], 0.0779; in assay [3], -2.49; in [4], -3.42; in [5] it was -3.97; in assay [6] it was -2.87. Further, the z-score was -0.82 (inactive) in assay [7], -1.09 in assay [8], -1.27 in [9] and -2.56 (inactive) in assay [10].

With `O=C1c2ccccc2[C@](Cc2ccccc2I)(C(=O)NC2CC2)[C@H](c2ccc(CO)cc2)N1Cc1ccccc1`, the z-score in [1] is 0.465; in [2] it was -0.241; in [3], -0.236; in assay [4], -0.349; in [5], -0.253; in assay [6], 0.478. Moreover, the z-score in assay [7] is 0.174 (inactive); in assay [8] it was -0.679; in assay [9] it was 0.00466; in assay [10] it was 1.47 (inactive).

As to `COCCOC(=O)N1C(=O)[C@@]2(c3cc(C#Cc4ccc(OC)cc4)ccc31)[C@H](c1ccc(O)cc1)N1[C@H](c3ccccc3)[C@H](c3ccccc3)OC(=O)[C@H]1[C@@H]2C(=O)NC[C@H](O)c1ccccc1`, the z-score in [1] was -0.828; in [2], 1.44; in assay [3], -0.55; in assay [4], -1; in assay [5], -2.16; in [6], -1.99. Also, the z-score is 2.46 (inactive) in assay [7], -0.653 in assay [8], -0.524 in assay [9] and 0.123 (inactive) in assay [10].

As to `CCOC(=O)[C@H]1CC=C2CC1C(=O)N1CCC[C@@H]1[C@@H]2O[Si](C)(C)C(C)(C)C` (stereo not given in full), the z-score in assay [1] was -1.63; in assay [2], 0.312; in [3] it was -1.43; in assay [4] it was -2.85; in assay [5], -4.07; in assay [6], -2.25. Also, the z-score was -1.07 (inactive) in assay [7], -1.06 in [8], 0.167 in assay [9] and 3.69 (inactive) in [10].

On to `O=C(O)[C@@]1(CCS(=O)(=O)c2ccccc2)COC(c2ccc(OCCCO)cc2)=N1`, for which the z-score was 0.518 in assay [1]; -0.664 in assay [2]; -0.0551 in [3]; -1.69 in assay [4]; -0.658 in [5]; -1.13 in [6]. Also, the z-score in [7] is 0.148 (inactive); in assay [8], 0.943; in assay [9], -0.436; in [10], 0.221 (inactive).

On to `COC(=O)[C@@]1(Cc2ccc(OC)cc2)[C@H]2c3cc(C(=O)N4CCCC4)n(Cc4ccsc4Br)c3C[C@H]2CN1C(=O)c1ccccc1`, for which the z-score is -1.92 in assay [1]; -0.793 in assay [2]; -0.119 in [3]; -3.3 in [4]; -4.43 in assay [5]; 0.321 in [6]. Moreover, the z-score in assay [7] is -1.05 (inactive); in [8], -0.822; in assay [9] it was -2.91; in [10] it was -2.75 (inactive).

Turning to `CC(=O)N1Cc2ccccc2C[C@@]2(COC(c3ccc(OCCCO)cc3)=N2)C1=O`, the z-score in assay [1] was 1.23; in [2] it was 1.93; in assay [3], 2.01; in [4], -2; in assay [5], 0.151; in [6], 0.933. The z-score in assay [7] was 1.59 (inactive); in [8] it was -0.894; in assay [9], -0.394; in assay [10], 0.89 (inactive).

For the compound `C=CCC(OC(C)=O)[C@@H]1[C@@H](N(Cc2ccc(-c3cccc(C(F)(F)F)c3)o2)C(=O)Cc2ccc(F)cc2)c2cc(OCCCO)ccc2N1C(=O)Cc1ccc(OC)cc1` (stereo not given in full), the z-score in [1] is 1.31; in [2], 1.16; in assay [3], 0.892; in assay [4], -0.394; in assay [5], 0.274; in assay [6], 2.87. Also, the z-score is 0.649 (inactive) in assay [7], -0.386 in assay [8], -0.195 in [9] and 0.555 (inactive) in assay [10].

In the case of `CCCCC(=C=CC[C@@H](O)c1ccccc1OCCO)CCO`, the z-score was 0.499 in assay [1]; 0.337 in [2]; 0.595 in [3]; -0.0292 in assay [4]; 0.181 in [5]; 0.251 in [6]. The z-score is -0.321 (inactive) in [7], 0.11 in assay [8], 0.502 in assay [9] and 0.245 (inactive) in assay [10].

For the compound `CN1C(=O)C2C=CC(C(O)C3=C[C@H]4C[C@@H](C3)C4(C)C)N(Nc3ccccc3)C2C1=O` (stereo not given in full), the z-score is -0.456 in assay [1]; -0.893 in [2]; -0.0728 in assay [3]; -2.52 in [4]; -0.724 in assay [5]; -1.75 in [6]. Moreover, the z-score in [7] was -0.209 (inactive); in [8] it was -0.353; in [9] it was -0.39; in assay [10], 0.0383 (inactive).

Regarding `CC(=O)n1cc(C(O)C2C=CC3C(=O)N(C)C(=O)C3N2Nc2ccccc2)c2ccccc21` (stereo not given), the z-score in assay [1] is -0.617; in [2] it was -0.652; in assay [3], -0.804; in assay [4] it was 0.305; in assay [5], -1.25; in [6], -1.58. For the same compound, the z-score is -0.454 (inactive) in [7], -0.0553 in [8], 0.118 in assay [9] and -0.162 (inactive) in assay [10].

Regarding `CCCC#C[Si](O[C@H](CC)c1cn([C@H](CO)Cc2ccccc2)nn1)(C(C)C)C(C)C`, the z-score in [1] is 0.0096; in assay [2], -0.263; in [3], 0.0341; in assay [4], -1.21; in [5] it was 0.0028; in assay [6], -0.371. The z-score in assay [7] is 0.406 (inactive); in assay [8], 0.78; in assay [9], -0.752; in assay [10] it was 0.401 (inactive).
